Several values for one entry are separate records, joined by “and”; a condition that tells them apart may be missing. Identical values can stand only once. This is part of a sample that, as a whole, favours compounds with a hit. Of some 83,000 tested, about 20% had one in any assay.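 For each line, cells grew in 96-well plates with the test compound present at a single concentration for 48 hours.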 Activity calls are given as the source filed them. Rule for the calls: active = growth percent below 10; inactive = the rest.
tested on: SK-MEL-2 melanoma; assay: NCI-60 one-dose screen, 48 h (100 = growth as untreated, 0 = no growth, -100 = all killed); settings: 10 µM unless noted

Structure (SMILES) | growth
CCCCCCCCCCCCCCNCc1ccccc1 | 96.4% (inactive)
O=C(Nc1cccc(Br)c1)Oc1ccc(Cl)c2cccnc12 | 17% [100 µM] (inactive)
Cc1ccc2c(ccc3c[n+]4c5ccccc5ccc4n32)c1 | -19.8% (active)
CCC(c1cccc(O)c1)C(CC)c1cccc(O)c1 (configuration not stated) | 71.8% (inactive)
CN(C)c1ccc(N=Nc2cccc3ccccc23)cc1 | 100% (inactive)
CCOC(=O)/C=C/c1ccc([N+](=O)[O-])o1 | 85.3% (inactive)
Cc1cc2nc(CS)[nH]c2cc1C | 101% (inactive)
CCCCCCC(C)c1ccccc1O (configuration not stated) (tested in a mixture with another compound) | 123% (inactive)
Oc1c(Br)c(Br)c(O)c(Br)c1Br | 104% (inactive)
COC(=O)[C@@]12OC[C@]34[C@H]([C@@H](O)[C@@H]1O)[C@@]1(C)[C@H](O)C(=O)C=C(C)[C@@H]1C[C@H]3OC(=O)C(OC(C)=O)[C@@H]24 (some centres not stated) | -49.5% (active)
NC(=S)N/N=C/c1ccc(Cl)s1 | 105% (inactive)
CCC(CC)COC(=O)c1ccc(O)c(O)c1 | 85.6% (inactive)
CCOc1ccc(-c2nc3ccc(-c4nc5ccc(N6CCN(C)CC6)cc5[nH]4)cc3[nH]2)cc1 | 4.1% (active)
Nc1nc(N)c2c(ccc3c2ccn3Cc2cccc([N+](=O)[O-])c2)n1 | -92% (active)
O[C@H]1[C@H]2c3cc4c(cc3CN3CCC(=C[C@@H]1O)[C@H]23)OCO4 | 24.5% (inactive)
O=C1C=CC(=O)N1C1c2ccccc2-c2ccccc21 | 100% (inactive)
COc1ccc(N=N/N=c2\sc3cc(OC)ccc3n2C)cc1 | 83.8% (inactive)
C1=C(c2ccccc2)C(c2ccc(OCCN3CCCCC3)cc2)Oc2ccccc21 (configuration not stated) | 77.3% (inactive)
CC1SC(=S)N(c2ccc(Cl)cc2)C1=O (configuration not stated) | 98.2% (inactive)
Oc1ccc(/C=N/NC(=S)Nc2ccccc2)nc1 | 11.8% (inactive)

tested on: EKVX NSCLC; assay: as above; settings: 10 µM unless noted

Structure (SMILES) | growth
Cc1cc(C(C)(CC(C)C)c2ccc(O)c(C)c2)ccc1O | 89.5% (inactive)
O=C1c2cccnc2-c2nccc3c2c1nc1cc(Br)ccc13 | 32% (inactive) and -81.4% (active)
NC(=S)N/N=C\c1nccc2c(C(F)(F)C(F)(F)C(F)(F)F)cccc12 | 11.8% (inactive)
N#CSCc1ccc(Cl)c(CSC#N)c1 | 75.1% (inactive)
CC(=O)Nc1cccc2cc(O)ccc12 | 101% (inactive) and 120% (inactive) and 99.3% (inactive)
O=C1c2ccccc2C(=O)c2sc(Nc3ccc(Cl)cc3)nc21 | 53.6% (inactive)
CCCCCC(CCCCC)C(=O)O | 116% (inactive)
CN(C)c1ccc(C(=C2C=CC(=[N+](C)C)C=C2)c2ccc(N(C)C)cc2)cc1 (tested in a mixture with another compound) | -35.6% (active)
Nc1ncnc2c1ncn2C1OC(CO)C(O)C1O (configuration not stated) | 116% (inactive) and 88.3% (inactive) and 105% (inactive)
Oc1c(Br)cc(Cl)cc1C(c1cc(Cl)cc(Br)c1O)C(Cl)(Cl)Cl | 15.7% (inactive)
CC1OC(OC2C(OC3CCC4(C)C(CCC5(C)C4CC=C4C6CC(C)(C)CCC6(CO)C(O)CC45C)C3(C)C)OC(C(=O)O)C(OC3OC(COC4OC(CO)C(O)C(O)C4O)C(O)C(O)C3O)C2O)C(O)C(O)C1O (configuration not stated) | -74.8% (active)
O=Nc1ccccc1N=O | 88.7% (inactive)
CN(Cc1cnc2nc(N)nc(N)c2n1)c1ccc(C(=O)NC(CCC(=O)O)C(=O)O)cc1 (configuration not stated) | 70.9% (inactive)
CCCCCCCCCCCCCCNCc1ccccc1 | 93.4% (inactive)
O=C(Nc1cccc(Br)c1)Oc1ccc(Cl)c2cccnc12 | -18.3% [100 µM] (active)
Cc1ccc2c(ccc3c[n+]4c5ccccc5ccc4n32)c1 | 22.4% (inactive)
CCC(c1cccc(O)c1)C(CC)c1cccc(O)c1 (configuration not stated) | 64.1% (inactive)
CN(C)c1ccc(N=Nc2cccc3ccccc23)cc1 | 71.7% (inactive)
CCOC(=O)/C=C/c1ccc([N+](=O)[O-])o1 | 107% (inactive)
Cc1cc2nc(CS)[nH]c2cc1C | 84.8% (inactive)
CCCCCCC(C)c1ccccc1O (configuration not stated) (tested in a mixture with another compound) | 110% (inactive)
Oc1c(Br)c(Br)c(O)c(Br)c1Br | 112% (inactive)
